Among the data in PubChem BioAssay AID1645853 (Buhrlage Lab, Dana-Farber Cancer Institute and Novartis …, 2021) are inhibition values, retold here.

The whole screen tested about 47,000 compounds, of which about 2,000 (4.3%) were called active. Cut-off read from the data, not from the text of the source: active = inhibition above about 30%; inactive = the rest. Only a selection was taken, and actives are over-represented in it overall.

One may read the inhibition as the drop in the measured response relative to a control, in per cent.

Sequence of Ubiquitin carboxyl-terminal hydrolase 8 (Homo sapiens) (P40818 whole entry, looked up): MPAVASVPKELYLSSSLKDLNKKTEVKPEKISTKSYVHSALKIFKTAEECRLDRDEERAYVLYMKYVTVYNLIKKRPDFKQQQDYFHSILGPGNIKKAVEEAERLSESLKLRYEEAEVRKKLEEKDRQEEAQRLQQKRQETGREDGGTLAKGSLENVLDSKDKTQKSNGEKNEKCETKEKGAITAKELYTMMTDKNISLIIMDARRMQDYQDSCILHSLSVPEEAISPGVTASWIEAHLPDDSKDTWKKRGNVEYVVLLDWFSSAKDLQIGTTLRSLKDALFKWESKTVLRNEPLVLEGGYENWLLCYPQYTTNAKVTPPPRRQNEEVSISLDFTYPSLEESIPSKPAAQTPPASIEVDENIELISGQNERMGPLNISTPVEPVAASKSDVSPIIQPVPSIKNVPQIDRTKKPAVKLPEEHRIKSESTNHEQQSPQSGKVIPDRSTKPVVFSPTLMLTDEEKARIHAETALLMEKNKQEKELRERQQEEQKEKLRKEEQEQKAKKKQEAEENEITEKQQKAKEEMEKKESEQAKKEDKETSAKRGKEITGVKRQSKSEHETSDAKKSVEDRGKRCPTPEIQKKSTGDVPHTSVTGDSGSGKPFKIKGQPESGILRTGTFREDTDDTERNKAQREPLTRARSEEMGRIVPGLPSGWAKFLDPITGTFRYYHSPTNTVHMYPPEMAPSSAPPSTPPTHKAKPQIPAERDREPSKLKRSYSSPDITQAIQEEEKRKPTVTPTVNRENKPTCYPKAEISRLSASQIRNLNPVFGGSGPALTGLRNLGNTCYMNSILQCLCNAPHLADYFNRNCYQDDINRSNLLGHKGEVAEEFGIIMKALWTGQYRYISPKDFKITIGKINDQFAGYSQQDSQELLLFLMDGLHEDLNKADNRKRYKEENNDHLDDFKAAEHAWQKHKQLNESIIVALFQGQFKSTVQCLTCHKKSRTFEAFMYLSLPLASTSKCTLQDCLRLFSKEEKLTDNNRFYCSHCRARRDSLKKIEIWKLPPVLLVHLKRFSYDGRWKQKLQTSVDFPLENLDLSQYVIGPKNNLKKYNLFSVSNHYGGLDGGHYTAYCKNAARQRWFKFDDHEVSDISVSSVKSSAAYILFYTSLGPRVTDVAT

This test concerns the target Ubiquitin carboxyl-terminal hydrolase 8 (Homo sapiens) (UniProt P40818). In words: blocks human USP8 ubiquitin-rhodamine cleavage (AID 1645853). As to conditions: purified USP8, Ub-rhodamine cleavage fluorescence, 30 min; at 20 µM; stronger effect = higher value.
Turning to `CCc1cc(=O)n(CC(=O)NCC2CCCO2)c(N)n1` (stereo not drawn), the inhibition is 0.518% (inactive).

Turning to `CN(c1ccccc1)c1nc(=O)n(CC(=O)Nc2ccc3c(c2)OCCO3)c2ccccc12`, the inhibition was -40.3% (inactive).

Consider `c1ccc(CN2CCCC(c3nc(-c4cccnc4)n[nH]3)C2)cc1` (stereo not drawn), for which the inhibition is -0.172% (inactive).

As for `CC(C)(C)c1nn(-c2ccccc2)c2[nH]c(=O)c(CNCCc3ccccc3)cc12`, the inhibition was 85% (active).

In the case of `C#CCOc1ccc(CN2CCc3nc(-c4cccnc4)[nH]c(=O)c3C2)cc1OC`, the inhibition is 13.3% (inactive).

In the case of `O=C(NCC1CC1)[C@H]1C[C@@H]2CN(CC3CC3)C[C@H]1O2`, the inhibition is -27.5% (inactive).

Regarding `Cc1cc(F)ccc1NC(=O)c1cc(C2CC2)n2nccc2n1`, the inhibition is -4.45% (inactive).

On to `CN(C)[C@@H]1CN(S(=O)(=O)N2CCOCC2)C[C@H]1O`, for which the inhibition was 11.8% (inactive).

With `CN1CCN(c2ncc(NC(=O)c3ccccn3)cn2)CC1`, the inhibition is -1.52% (inactive).

In the case of `Cc1cnc(NC(=O)Cn2cnc3c2c(=O)n(C)c(=O)n3C)s1`, the inhibition is 19.6% (inactive).

In the case of `CC(C)C(=O)N1[C@@H](c2ccccc2)C[C@@H]2NC(=O)CCC[C@H]21`, the inhibition was 1.29% (inactive).

Consider `COc1cc2c(cc1OC)CN(C(=O)c1cc(=O)c3ccccc3o1)CC2`, for which the inhibition was 3.84% (inactive).

Take `CC(=O)N1CCc2cc(S(=O)(=O)Nc3ccccc3N3CCN(C)CC3)ccc21`: the inhibition was -8.86% (inactive).

`CCC(=O)Nc1nc2cc(NC(=O)c3ccc(OC)cc3)ccc2s1`: the inhibition is 47.8% (active).

As for `Cn1cccc1/C(C#N)=C\c1ccc2c(c1)OCO2`, the inhibition was 76.2% (active).

In the case of `O=C(c1ccc(Cl)cc1)N1CCSc2cc(Cl)ccc21`, the inhibition is 12% (inactive).

For `O=c1c(S(=O)(=O)N2CCCC2)cccn1Cc1cc(=O)n2ccccc2n1`, the inhibition was -4.28% (inactive).

For the compound `CCOC(=O)C1CCN(S(=O)(=O)c2cc3[nH]c4c(c3cc2CC)C(=O)CCC4)CC1`, the inhibition is -25.1% (inactive).

Take `O=C(Cn1cccc(-c2nc(-c3ccccc3)no2)c1=O)Nc1ccccc1F`: the inhibition was 90.4% (active).

As to `CC(C)Cc1nc2sc3c(NCc4ccco4)ncnc3c2c2c1CCC2`, the inhibition is 16.6% (inactive).

In the case of `O=C(CSc1nnc(-c2cccnc2)o1)N1CCN(c2ccc(F)cc2)CC1`, the inhibition was 19% (inactive).

Turning to `N#Cc1ccc(NC(=O)Nc2cccn(Cc3ccccc3F)c2=O)cc1`, the inhibition is 96.4% (active).

On to `CC(C)C(=O)N1CCN2[C@H](C[C@@H](C(=O)N(C)C)[C@]23C(=O)Nc2ccccc23)C1`, for which the inhibition was 18.9% (inactive).

For the compound `COCCn1c(=O)[nH]c2cc(C(=O)N3CCC(Cc4ccccc4)CC3)ccc2c1=O`, the inhibition is -0.0121% (inactive).

On to `CNC(=O)C1(C)CN(C(=O)c2ccc3[nH]c(C)c(C)c3c2)CCO1` (stereo not drawn), for which the inhibition is -61.8% (inactive).

Turning to `Cc1ccc(CNC(=O)CCCn2c(=O)c3sccc3n(CC(=O)OCc3ccccc3)c2=O)cc1`, the inhibition was 63.4% (active).

As for `CCC(C)[C@H](NC(=O)[C@@H]1Cc2c([nH]c3ccccc23)C2c3ccccc3C(=O)N21)C(=O)NCCc1ccccc1` (stereo partly drawn), the inhibition was -10.4% (inactive).

Consider `Cc1ccc(CNC(=O)c2nc(-c3cn(-c4ccc(Br)cc4)nc3C)no2)o1`, for which the inhibition is 13.8% (inactive).

In the case of `O=C(COc1cccc2ccc(N3CCC(Cc4ccccc4)CC3)nc12)Nc1cccc(F)c1`, the inhibition was 84.1% (active).

With `O=C(NCc1ccc2c(c1)OCO2)C1=CCN(Cc2ccccc2)CC1`, the inhibition was -26.8% (inactive).

Take `O=c1c2ccccc2n(Cc2ccccc2Cl)c(=O)n1Cc1ccco1`: the inhibition was -2.33% (inactive).

In the case of `O=C(COc1cccc2ccc(N3CCC(Cc4ccccc4)CC3)nc12)NCc1ccc(F)cc1`, the inhibition is 65.7% (active).

On to `Cc1noc(C)c1S(=O)(=O)NCc1ccc2c(c1)CCN2C(=O)C(C)C`, for which the inhibition is 21.9% (inactive).

In the case of `CC(CS(=O)(=O)c1ccc2c(c1)NC(=O)CCS2)C(=O)N1CCc2ccccc21` (stereo not drawn), the inhibition was -14% (inactive).

For `COCCN1C(=O)Cc2c(C)nc(C3(C)CCCN(c4cc(C)ncn4)C3)nc21` (stereo not drawn), the inhibition was 6.73% (inactive).

For the compound `COCCN1CC[C@@H]2Oc3ccccc3S(=O)(=O)N(Cc3cccnc3)[C@H]2CC1`, the inhibition is -50.1% (inactive).

For `NC(=O)c1ccc(CN2CCC3(CC2)CC3c2nc(-c3cccc(Cl)c3)no2)cc1` (stereo not drawn), the inhibition is -39.4% (inactive).

Take `CC1CCc2c(sc3ncnc(OCc4cccc([N+](=O)[O-])c4)c23)C1` (stereo not drawn): the inhibition was -36.3% (inactive).

On to `O=C(NCCC(=O)N1CCC2(CC1)NCCc1[nH]cnc12)c1ccc(-c2ccccc2)cc1`, for which the inhibition is 34.7% (active).

With `c1ccc(-c2ccc(NCc3ccc4c(c3)OCO4)nn2)cc1`, the inhibition is 92% (active).

For `CCN1CCn2c(-c3cnn(C)c3)cnc2C12CCN(S(=O)(=O)CC(C)C)CC2`, the inhibition is -29.1% (inactive).

`COc1ccc(NC(=O)CS(=O)(=O)c2cn(CC(=O)N3CCCC3)c3ccccc23)cc1`: the inhibition was -8.78% (inactive).

For `O=C1c2ccccc2-c2nnc(-c3ccc(Oc4ccccc4)cc3)cc21`, the inhibition was 14.8% (inactive).

On to `O=C(NCC(=O)N1CCC2(CC1)NCCc1[nH]cnc12)c1ccc(Br)cc1`, for which the inhibition is 18.8% (inactive).

In the case of `COc1cccc(CNC(=O)c2ccc(-c3cncnc3)nc2)c1`, the inhibition is -15.9% (inactive).

With `COc1ccc(-c2nc(C3CC(=O)N(c4ccccc4)C3)no2)cc1` (stereo not drawn), the inhibition was 12.9% (inactive).

In the case of `O=C(O)c1ccc2c(=O)n3c(nc2c1)/C(=C/c1cccc(C(F)(F)F)c1)CC3`, the inhibition is 14.9% (inactive).

Consider `Cc1cc(C(F)(F)F)nn1CC(=O)O`, for which the inhibition was -0.231% (inactive).

On to `O=C(NCc1ccc2c(c1)OCO2)c1cc2c(s1)CS(=O)(=O)C2`, for which the inhibition was 47.6% (active).

On to `COc1ccc(C(=O)N2CCC(Cc3nc(-c4cnccn4)no3)CC2)cc1`, for which the inhibition was 6% (inactive).

Regarding `O=C(O)CC1(CC(=O)Nc2ccc(Oc3ccccc3)cc2)CCCC1`, the inhibition is 33% (active).

Consider `CCOc1ccccc1NC(=O)Nc1cc(-c2nc3ccccc3o2)ccc1OC`, for which the inhibition was 21.7% (inactive).

As for `Cc1cc(=O)n(CC(=O)Nc2ccc3c(c2)OCO3)c2c1c(-c1ccccc1)nn2-c1ccccc1`, the inhibition is 67.9% (active).

As for `O=C1NC2(COC3(CCN(Cc4cccnc4)CC3)C2)Nc2ccc(Cl)cc21` (stereo not drawn), the inhibition was -202% (inactive).

Regarding `Cc1ccccc1-c1nc(-c2cn(CC(=O)Nc3ccccc3)cn2)no1`, the inhibition was 64.4% (active).

As for `Cc1ccc(N2CC(c3nnc(NC(=O)CCCc4ccccc4)s3)CC2=O)cc1` (stereo not drawn), the inhibition is -58.7% (inactive).

In the case of `CC1CCN(C(=O)c2ncn3c2CN(C)S(=O)(=O)c2ccccc2-3)CC1`, the inhibition was 6.05% (inactive).

In the case of `Cc1nonc1C(=O)NCC(=O)N1Cc2ccccc2OC2(CCOCC2)C1`, the inhibition is 20.5% (inactive).

Turning to `Cc1nn(-c2ccccc2)c2[nH]c(=O)c(C#N)c(-c3ccco3)c12`, the inhibition was 10.2% (inactive).

Turning to `COc1ccc2ncc(S(=O)(=O)c3ccccc3)c(Nc3ccc(F)cc3)c2c1`, the inhibition is 17.2% (inactive).

Regarding `COc1ccccc1C(=O)Nc1cccc(Oc2ccccc2)c1`, the inhibition was 11.4% (inactive).

Take `COc1ccc(-c2csc(N)n2)c(O)c1`: the inhibition was 3.16% (inactive).

With `O=S(=O)(Cc1nnc(-c2cc(Cl)cc(Cl)c2)o1)c1ccc(Cl)cc1`, the inhibition is 45.6% (active).

As to `COc1ccc(CCNC(=O)CCCn2c(=O)c3ccccc3n(CC(=O)OCc3ccccc3)c2=O)cc1OC`, the inhibition was 1.77% (inactive).

With `COc1ccc(NC(=O)c2cc(S(=O)(=O)N3CCCCCC3)cn2C)cc1`, the inhibition was 0.0121% (inactive).

On to `NC(=O)c1ccc(NC(=O)Cc2cc(-c3ccc(Cl)cc3)on2)cc1`, for which the inhibition is 62.4% (active).

As to `Cc1ccc(C)c(NC(=O)c2cn(C)cc3c(=O)n(-c4ccccc4)nc2-3)c1`, the inhibition is -13.8% (inactive).

Regarding `O=c1c(S(=O)(=O)c2cc(F)cc(F)c2)c[nH]c2ccc(F)cc12`, the inhibition was 4.59% (inactive).

`CN1C(=O)C2(CCN(C(=O)c3ccccc3Cl)C2)c2ccccc21` (stereo not drawn): the inhibition was -3.42% (inactive).

Turning to `O=C(Cc1csc(NC(=O)c2ccc(=O)[nH]c2)n1)NCc1ccco1`, the inhibition was -11.3% (inactive).

For `O=C(Nc1ccc(Cl)cc1F)c1cc(-c2ccccn2)n[nH]1`, the inhibition is 19.3% (inactive).

Consider `c1cc(CNCc2ccc3c(c2)OCO3)ccn1`, for which the inhibition was 11% (inactive).

Turning to `Cc1cccc(C(=O)Nc2ccc(-n3c(C)nc4ncccc4c3=O)cc2C)c1`, the inhibition is 5.93% (inactive).

Turning to `CCc1nnc2ccc(S(=O)(=O)N(CC)c3ccccc3)cn12`, the inhibition was -281% (inactive).

For `O=S(=O)(c1ccccc1)n1nc(-c2cccnc2)nc1NCc1ccc(Cl)cc1`, the inhibition is 3.57% (inactive).

Turning to `Cc1nn(-c2ccc(F)cc2)c(C)c1S(=O)(=O)NCc1ccc2c(c1)OCO2`, the inhibition is -20.2% (inactive).

With `O=C(Cn1c(=O)n(Cc2ccc3c(c2)OCO3)c(=O)c2ccccc21)NCc1ccco1`, the inhibition was 8.11% (inactive).

As to `O=C1NCCCCC1NS(=O)(=O)c1ccc2c(c1)OCCCO2` (stereo not drawn), the inhibition was -2.35% (inactive).

On to `COc1cc(Cl)c(NC(=O)c2cc(-c3ccccn3)n[nH]2)c(OC)c1`, for which the inhibition was 49.3% (active).

For the compound `Cc1nc(C2CCN(C(=O)Cc3ccc(F)cc3)CC2)ncc1C(N)=O`, the inhibition was 0.65% (inactive).

In the case of `CCOC(=O)c1cc2c(ccn2-c2ccc(F)cc2)n1Cc1ncc(C)c(OC)c1C`, the inhibition was 3.2% (inactive).

`Cc1cc(C)cc(NC(=O)c2cnc3sc4c(n3c2=O)CCCC4)c1`: the inhibition is 3.8% (inactive).

Turning to `O=C(Cc1ccc(Cl)cc1)NCC(=O)Nc1nc2ccccc2[nH]1`, the inhibition is -1.55% (inactive).

On to `Cc1nc(C2CCCN2C(=O)c2ccc(OCC3CC3)nc2)no1` (stereo not drawn), for which the inhibition is 5.37% (inactive).

For the compound `CCOc1ccccc1NC(=O)COc1cccc2c1OC(C)(C)C2`, the inhibition is 8.84% (inactive).

Take `CCOC(=O)c1cc(S(=O)(=O)Nc2ccc(OC)c(Cl)c2)cn1C`: the inhibition is 11.8% (inactive).

For `CC(C)CCNC(=O)C1(C)Cn2c(cc3ccccc32)C(=O)N1Cc1ccccc1F` (stereo not drawn), the inhibition was 0.22% (inactive).

In the case of `O=C(c1cnn(-c2ccc(Cl)cc2)n1)c1cccs1`, the inhibition is 2.7% (inactive).
